Experimental data published in the supplement of paper PMC10849652.
Of roughly 8,800 targets only a part is listed; those with a hit were picked by preference. About 0.5% of all pairs of compound and target were hits.

Key:
Experiment in all cases: log2 fold change, soluble protein after heating vs DMSO (PISA); higher = thermal stabilisation; K562 lysate, 10 uM; active = over 0.2 and 3.5 SD of the protein, either way, in both replicates (recomputed)
[1] = compound: C=CC(=O)N1CCC[C@@H](n2nc(-c3ccc(Oc4ccccc4)cc3)c3c(N)ncnc32)C1 [ibrutinib]
Outline: (§1)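 To prepare the extract, K562 pellets were dounce-homogenised in PBS pH 7.4 with 1 mM MgCl2, giving crude material at 1 mg/mL protein. This was treated with 10 μM compound for 30 min, then heated in aliquots for 3 min over 48°C-58°C before pooling and addition of NP-40 to 0.5% at 4°C. Centrifugation at 21,000xg for 90 min left soluble protein in the supernatant, which TMTpro 16plex LC-MS/MS quantified with equalised channel sums. Results are log-two fold changes in thermal stability compared with solvent controls, from duplicates.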

[2] = compound: CC(=O)c1cnc2ccc(-c3cc(Cl)c(O)c(Cl)c3)nc2c1N[C@H]1CC[C@H](CN(C)C)CC1
Outline: as §1

[3] = compound: CC(C)(C)Cn1c(N)nc2ccc(-c3[nH]c(C(C)(C)C)nc3-c3ccc(F)cc3)nc21 [ralimetinib]
Outline: as §1

[4] = compound: CC(C)(O)CC(=O)NCCn1ccc2ncnc(Nc3ccc(Oc4cccc(C(F)(F)F)c4)c(Cl)c3)c21
Outline: as §1

[5] = compound: CC(C)C1=C2N=C(C=C(N2N=C1)NCC3=CC=CC=C3)NCCCCCCN
Outline: as §1

[6] = compound: CC1=C(C(CC(=O)N1)C2=CC=C(C=C2)C(F)(F)F)C(=O)NC3=C(C=C4C(=C3)C=NN4)F
Outline: as §1

[7] = compound: CC1=C(C2=C(C=C1)C(=O)C3=CC=CC=C3N2CCCN)C
Outline: as §1

[8] = compound: CC1=C(C=C(C=C1)NC(=O)C2=CC(=CC=C2)C(C)(C)C#N)NC3=CC4=C(C=C3)N=CN(C4=O)C
Outline: as §1

[9] = compound: CC1=C(C=C(C=C1)NC(=O)C2=CC(=CC=C2)N(C)C)NC(=O)C3=CC=C(C=C3)O
Outline: as §1

[10] = compound: CC1=CC=C(C=C1)SC2=C3C=C(SC3=CN=C2)C(=O)N
Outline: as §1

[11] = compound: CCCS(=O)(=O)Nc1ccc(F)c(C(=O)c2c[nH]c3ncc(-c4ccc(Cl)cc4)cc23)c1F [vemurafenib]
Outline: as §1

[12] = compound: CCCS(=O)(=O)Nc1ccc(F)c(C(=O)c2c[nH]c3ncc(Cl)cc23)c1F
Outline: as §1

[13] = compound: CCN(CCCOc1ccc2c(Nc3cc(CC(=O)Nc4cccc(F)c4)[nH]n3)ncnc2c1)CCOP(=O)(O)O [barasertib]
Outline: as §1

[14] = compound: CC[C@@H]1C(=O)N(C)c2cnc(Nc3ccc(C(=O)NC4CCN(C)CC4)cc3OC)nc2N1C1CCCC1
Outline: as §1

[15] = compound: CC[C@@H]1C(=O)N(C)c2cnc(Nc3ccc(C(=O)N[C@H]4CC[C@H](N5CCN(CC6CC6)CC5)CC4)cc3OC)nc2N1C(C)C [volasertib]
Outline: as §1

[16] = compound: CCn1c(C(=O)N(C2CC2)C2CC2)cc2c3c(ncn3C)c(Nc3cc(C)n(C)n3)nc21
Outline: as §1

[17] = compound: CCn1cc(-c2ccnc3[nH]c(-c4cccc(CN(C)C)c4)cc23)c(-c2ccc(NC(=O)N(C)C)cc2)n1
Outline: as §1

[18] = compound: CN1CCC(CNc2ccc3ncc(-c4cccc(OC(F)(F)F)c4)n3n2)CC1
Outline: as §1

[19] = compound: CN1CCN(CCOc2cc(OC3CCOCC3)c3c(Nc4c(Cl)ccc5c4OCO5)ncnc3c2)CC1 [saracatinib]
Outline: as §1

[20] = compound: CN1CCN(c2nc(C3=C(c4c[nH]c5ccccc45)C(=O)NC3=O)c3ccccc3n2)CC1 [sotrastaurin]
Outline: as §1

Measured: log2 fold change

MRPL28 (UniProt Q13084)
active: [17] 0.411
inactive: [1] 0.151 | [2] 0.04 | [3] 0.027 | [4] -0.005 | [5] 0.012 | [6] -0.112 | [7] -0.017 | [8] 0.057 | [9] -0.012 | [10] 0.023 | [11] 0.005 | [12] 0.009 | [13] 0.053 | [14] -0.06 | [15] 0.019 | [16] 0.024 | [18] -0.356 | [19] -0.016 | [20] 0.055

MIPEP (UniProt Q99797)
inactive: [1] 0.041 | [2] 0.054 | [3] 0.027 | [4] 0.07 | [5] -0.02 | [6] -0.001 | [7] -0.003 | [8] -0.067 | [9] 0.044 | [10] 0.003 | [11] -0.026 | [12] 0.004 | [13] 0.006 | [14] -0.053 | [15] -0.029 | [16] 0.029 | [17] -0.05 | [18] -0.015 | [19] 0.001 | [20] -0.042

MAP1S (UniProt Q66K74)
Sequence of UniProt Q66K74 (Q66K74 whole entry, looked up): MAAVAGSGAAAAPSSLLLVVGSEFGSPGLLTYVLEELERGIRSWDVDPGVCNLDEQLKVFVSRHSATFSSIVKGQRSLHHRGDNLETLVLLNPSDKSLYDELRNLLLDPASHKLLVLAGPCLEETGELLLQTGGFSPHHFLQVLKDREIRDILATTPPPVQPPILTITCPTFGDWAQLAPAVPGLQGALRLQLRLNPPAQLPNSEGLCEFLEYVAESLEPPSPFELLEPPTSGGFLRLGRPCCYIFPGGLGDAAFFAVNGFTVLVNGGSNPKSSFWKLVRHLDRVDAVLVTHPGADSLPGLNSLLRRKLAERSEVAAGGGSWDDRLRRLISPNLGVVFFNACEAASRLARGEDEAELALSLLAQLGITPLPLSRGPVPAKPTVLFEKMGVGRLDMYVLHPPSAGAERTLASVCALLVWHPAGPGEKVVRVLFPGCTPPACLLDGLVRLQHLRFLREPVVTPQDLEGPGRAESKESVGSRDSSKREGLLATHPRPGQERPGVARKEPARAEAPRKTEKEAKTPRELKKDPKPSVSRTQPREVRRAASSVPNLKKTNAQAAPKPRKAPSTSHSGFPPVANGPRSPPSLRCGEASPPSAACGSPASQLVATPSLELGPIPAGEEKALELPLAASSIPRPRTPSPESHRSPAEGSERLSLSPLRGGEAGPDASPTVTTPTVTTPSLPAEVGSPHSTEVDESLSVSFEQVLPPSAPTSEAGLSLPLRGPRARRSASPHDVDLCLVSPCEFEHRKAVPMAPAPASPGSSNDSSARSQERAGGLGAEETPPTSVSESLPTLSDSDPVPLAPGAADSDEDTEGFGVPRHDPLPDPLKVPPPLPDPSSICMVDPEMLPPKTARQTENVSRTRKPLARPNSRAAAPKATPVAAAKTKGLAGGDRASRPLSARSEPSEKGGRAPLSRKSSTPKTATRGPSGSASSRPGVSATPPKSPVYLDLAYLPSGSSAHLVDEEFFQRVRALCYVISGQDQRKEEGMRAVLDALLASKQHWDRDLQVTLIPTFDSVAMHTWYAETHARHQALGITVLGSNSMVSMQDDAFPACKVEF
inactive: [1] -0.008 | [2] -0.026 | [3] 0.004 | [4] -0.041 | [5] -0.005 | [6] 0.011 | [7] -0.021 | [8] 0 | [9] 0.025 | [10] 0.006 | [11] -0.004 | [12] 0.041 | [13] 0.002 | [14] -0.035 | [15] -0.024 | [16] -0.01 | [17] -0.056 | [18] -0.022 | [19] 0.038 | [20] 0.037

MAP4K4 isoform 3 (UniProt O95819)
inactive: [1] -0.052 | [2] -0.021 | [3] -0.065 | [4] -0.002 | [5] 0.046 | [6] 0.067 | [7] -0.042 | [8] -0.022 | [9] 0.062 | [10] -0.056 | [11] -0.185 | [12] -0.119 | [13] -0.029 | [14] -0.071 | [15] 0.011 | [16] -0.011 | [17] 0.169 | [18] -0.158 | [19] 0.082

MCU (UniProt Q8NE86)
inactive: [1] -0.05 | [2] 0.04 | [3] 0.086 | [4] -0.021 | [5] -0.055 | [6] 0.014 | [7] 0.02 | [8] 0.034 | [9] 0.014 | [10] -0.023 | [11] 0.011 | [12] 0.017 | [13] 0.077 | [14] -0.085 | [15] -0.033 | [16] -0.049 | [17] -0.062 | [18] -0.099 | [19] 0.04 | [20] 0.017

LIG4 (UniProt P49917)
Sequence of UniProt P49917 (P49917 whole entry, looked up): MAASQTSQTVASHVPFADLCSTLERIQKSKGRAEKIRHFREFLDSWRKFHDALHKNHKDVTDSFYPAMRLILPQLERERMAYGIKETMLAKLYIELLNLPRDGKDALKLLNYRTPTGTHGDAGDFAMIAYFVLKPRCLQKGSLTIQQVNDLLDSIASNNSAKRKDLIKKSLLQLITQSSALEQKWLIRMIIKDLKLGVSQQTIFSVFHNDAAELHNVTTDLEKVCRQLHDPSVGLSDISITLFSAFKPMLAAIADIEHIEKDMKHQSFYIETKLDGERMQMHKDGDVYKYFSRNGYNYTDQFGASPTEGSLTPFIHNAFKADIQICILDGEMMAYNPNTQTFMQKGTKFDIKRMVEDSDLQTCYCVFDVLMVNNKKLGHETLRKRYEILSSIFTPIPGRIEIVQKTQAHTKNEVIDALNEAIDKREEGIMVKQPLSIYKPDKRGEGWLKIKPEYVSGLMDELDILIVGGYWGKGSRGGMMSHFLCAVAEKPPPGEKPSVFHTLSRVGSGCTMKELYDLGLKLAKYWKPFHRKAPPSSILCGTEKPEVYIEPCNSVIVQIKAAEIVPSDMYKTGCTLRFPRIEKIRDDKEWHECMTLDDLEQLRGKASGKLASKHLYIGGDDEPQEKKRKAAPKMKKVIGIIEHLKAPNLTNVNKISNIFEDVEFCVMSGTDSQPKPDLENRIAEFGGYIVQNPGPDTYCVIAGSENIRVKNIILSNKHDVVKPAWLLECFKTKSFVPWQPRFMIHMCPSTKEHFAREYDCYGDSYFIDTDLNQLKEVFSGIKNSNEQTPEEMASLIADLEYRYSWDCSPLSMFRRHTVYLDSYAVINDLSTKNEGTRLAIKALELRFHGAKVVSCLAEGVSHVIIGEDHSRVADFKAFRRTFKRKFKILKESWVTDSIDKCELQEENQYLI
inactive: [1] 0.056 | [2] 0.174 | [3] -0.001 | [4] -0.023 | [5] 0.013 | [6] -0.016 | [7] -0.021 | [8] 0.004 | [9] 0.015 | [10] 0.109 | [11] 0.041 | [12] -0.034 | [13] -0.04 | [14] -0.087 | [15] -0.182 | [16] -0.027 | [17] -0.105 | [18] 0.018 | [19] 0.027 | [20] 0.048

MBLAC2 (UniProt Q68D91)
Sequence of UniProt Q68D91 (Q68D91 whole entry, looked up): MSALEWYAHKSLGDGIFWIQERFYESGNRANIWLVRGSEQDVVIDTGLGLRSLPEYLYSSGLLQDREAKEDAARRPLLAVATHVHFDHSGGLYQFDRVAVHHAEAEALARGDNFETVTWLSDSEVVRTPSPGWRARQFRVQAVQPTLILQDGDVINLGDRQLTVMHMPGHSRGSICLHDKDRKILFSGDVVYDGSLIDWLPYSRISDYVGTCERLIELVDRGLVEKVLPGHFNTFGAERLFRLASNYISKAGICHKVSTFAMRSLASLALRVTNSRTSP
inactive: [1] 0.05 | [2] -0.005 | [3] 0.069 | [4] 0.003 | [5] 0.035 | [6] 0.04 | [7] 0.037 | [8] -0.013 | [9] -0.044 | [10] -0.019 | [11] -0.069 | [12] -0.006 | [13] 0.013 | [14] -0.042 | [15] 0.002 | [16] 0.008 | [17] 0.036 | [18] 0.078 | [19] -0.042 | [20] 0.016

KIF21A isoform 5 (UniProt Q7Z4S6)
Sequence of UniProt Q7Z4S6 (Q7Z4S6 whole entry, looked up): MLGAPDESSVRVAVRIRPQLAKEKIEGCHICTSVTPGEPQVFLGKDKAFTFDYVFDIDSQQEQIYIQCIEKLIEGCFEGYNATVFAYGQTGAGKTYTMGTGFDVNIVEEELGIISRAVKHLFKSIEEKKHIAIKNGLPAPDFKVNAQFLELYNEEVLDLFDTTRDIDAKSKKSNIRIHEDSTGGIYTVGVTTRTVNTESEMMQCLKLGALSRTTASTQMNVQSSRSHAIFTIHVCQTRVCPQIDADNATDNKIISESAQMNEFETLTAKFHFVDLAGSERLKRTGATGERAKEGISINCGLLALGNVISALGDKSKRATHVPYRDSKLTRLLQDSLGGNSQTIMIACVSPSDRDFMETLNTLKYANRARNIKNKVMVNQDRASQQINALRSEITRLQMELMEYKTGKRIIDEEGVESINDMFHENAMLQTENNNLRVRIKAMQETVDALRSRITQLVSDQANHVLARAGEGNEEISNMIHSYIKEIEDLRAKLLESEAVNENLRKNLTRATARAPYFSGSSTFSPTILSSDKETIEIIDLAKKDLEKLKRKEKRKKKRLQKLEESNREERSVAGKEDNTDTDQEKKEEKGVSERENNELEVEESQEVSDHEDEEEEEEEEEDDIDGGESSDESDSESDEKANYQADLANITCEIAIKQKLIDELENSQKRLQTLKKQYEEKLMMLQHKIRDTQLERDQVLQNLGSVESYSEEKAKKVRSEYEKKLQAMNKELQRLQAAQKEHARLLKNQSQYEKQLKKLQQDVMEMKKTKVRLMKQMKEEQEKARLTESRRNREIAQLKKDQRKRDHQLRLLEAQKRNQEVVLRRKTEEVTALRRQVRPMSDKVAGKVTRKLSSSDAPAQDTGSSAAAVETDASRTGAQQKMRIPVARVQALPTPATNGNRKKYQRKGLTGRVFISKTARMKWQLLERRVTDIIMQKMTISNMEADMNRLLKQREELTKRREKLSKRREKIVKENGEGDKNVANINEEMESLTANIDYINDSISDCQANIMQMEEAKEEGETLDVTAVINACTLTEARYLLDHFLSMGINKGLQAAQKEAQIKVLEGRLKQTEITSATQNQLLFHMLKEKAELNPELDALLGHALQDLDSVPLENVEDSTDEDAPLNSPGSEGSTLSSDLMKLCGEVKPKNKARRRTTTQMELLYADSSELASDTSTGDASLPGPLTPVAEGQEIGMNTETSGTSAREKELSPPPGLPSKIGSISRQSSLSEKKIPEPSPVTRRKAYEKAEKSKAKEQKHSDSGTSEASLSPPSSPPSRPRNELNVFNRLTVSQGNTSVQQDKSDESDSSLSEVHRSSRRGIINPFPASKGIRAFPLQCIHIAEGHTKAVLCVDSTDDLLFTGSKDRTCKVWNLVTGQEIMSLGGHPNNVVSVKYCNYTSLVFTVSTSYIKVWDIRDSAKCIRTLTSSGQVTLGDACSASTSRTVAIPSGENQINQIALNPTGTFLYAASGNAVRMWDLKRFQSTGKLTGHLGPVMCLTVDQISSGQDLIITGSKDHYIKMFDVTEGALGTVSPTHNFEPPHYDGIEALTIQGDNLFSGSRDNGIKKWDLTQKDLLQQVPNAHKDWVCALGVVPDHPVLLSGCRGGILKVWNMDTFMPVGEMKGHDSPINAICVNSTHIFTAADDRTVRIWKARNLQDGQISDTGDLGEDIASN
inactive: [1] 0.027 | [2] -0.002 | [3] 0.015 | [4] 0 | [5] 0.002 | [6] 0.034 | [7] -0.031 | [8] 0.025 | [9] 0.014 | [10] 0.024 | [11] 0.03 | [12] 0.041 | [13] 0.005 | [14] -0.038 | [15] -0.026 | [16] -0.025 | [17] 0.165 | [18] -0.101 | [19] 0.037 | [20] 0.017

KSR1 (UniProt Q8IVT5)
inactive: [1] 0.021 | [2] -0.103 | [3] 0.054 | [4] 0.021 | [5] -0.025 | [6] -0.011 | [7] -0.032 | [8] 0.007 | [9] 0.019 | [10] -0.074 | [11] 0.021 | [12] 0.049 | [13] -0.022 | [14] -0.009 | [15] 0.016 | [16] 0.009 | [17] 0.187 | [18] -0.056 | [19] -0.003 | [20] -0.065

KLC4 isoform 3 (UniProt Q9NSK0)
inactive: [1] -0.007 | [2] 0.012 | [3] 0.008 | [4] -0.023 | [5] -0.024 | [6] -0.018 | [7] 0.009 | [8] 0.019 | [9] -0.001 | [10] 0.003 | [11] -0.038 | [12] 0.02 | [13] -0.008 | [14] 0.038 | [15] -0.029 | [16] 0.052 | [17] 0.011 | [18] -0.018 | [19] -0.012 | [20] 0.003

MGST1 (UniProt P10620)
Sequence of UniProt P10620 (P10620 whole entry, looked up): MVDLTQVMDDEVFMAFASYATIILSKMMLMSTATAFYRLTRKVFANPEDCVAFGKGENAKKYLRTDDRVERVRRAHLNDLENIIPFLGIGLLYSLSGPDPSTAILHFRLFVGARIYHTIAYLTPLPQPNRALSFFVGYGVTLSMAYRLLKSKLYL
inactive: [1] 0.052 | [2] 0.039 | [3] 0.054 | [4] -0.047 | [5] -0.002 | [6] 0.002 | [7] -0.078 | [8] -0.01 | [9] 0.014 | [10] 0.05 | [11] 0.015 | [12] 0.018 | [13] 0.027 | [14] 0.097 | [15] 0.07 | [16] -0.036 | [18] -0.069 | [19] 0.068 | [20] -0.013
active: [17] 0.279

MICB, A0A140T979
inactive: [1] 0.074 | [2] 0.317 | [3] -0.037 | [4] -0.101 | [5] -0.07 | [6] -0.11 | [7] -0.002 | [8] 0.016 | [9] 0.004 | [10] -0.068 | [11] -0.054 | [12] 0.098 | [13] 0.039 | [14] 0.223 | [15] -0.072 | [16] -0.084 | [17] -0.05 | [18] 0.066 | [19] 0.019 | [20] 0.096

MRPL15 (UniProt Q9P015)
inactive: [1] 0.003 | [2] -0.078 | [3] -0.024 | [4] -0.056 | [5] -0.01 | [6] -0.007 | [7] -0.133 | [8] 0.032 | [9] 0.009 | [10] -0.023 | [11] 0.004 | [12] 0.025 | [13] -0.04 | [14] 0.024 | [15] -0.018 | [16] -0.062 | [18] 0.174 | [19] -0.07 | [20] 0.023
active: [17] -0.509

MED16 (UniProt Q9Y2X0)
inactive: [1] -0.113 | [2] -0.012 | [3] 0.057 | [4] 0.046 | [5] -0.014 | [6] 0.021 | [7] -0.01 | [8] -0.038 | [9] -0.018 | [10] 0.005 | [11] -0.059 | [12] 0.008 | [13] -0.113 | [14] -0.04 | [15] -0.036 | [16] 0.056 | [17] 0.177 | [18] -0.189 | [19] -0.014 | [20] -0.018

MPZL1 (UniProt O95297)
Sequence of UniProt O95297 (O95297 whole entry, looked up): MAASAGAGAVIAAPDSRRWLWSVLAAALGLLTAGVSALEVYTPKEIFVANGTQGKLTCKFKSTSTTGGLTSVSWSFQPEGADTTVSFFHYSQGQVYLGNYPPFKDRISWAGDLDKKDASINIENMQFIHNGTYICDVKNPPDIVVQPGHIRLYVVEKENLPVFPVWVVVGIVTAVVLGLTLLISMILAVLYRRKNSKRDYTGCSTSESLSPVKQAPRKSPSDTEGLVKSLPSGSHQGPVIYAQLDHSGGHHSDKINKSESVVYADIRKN
inactive: [1] 0.01 | [2] -0.008 | [3] -0.01 | [4] 0.022 | [5] -0.035 | [6] -0.006 | [7] 0.003 | [8] 0.02 | [9] -0.035 | [10] -0.036 | [11] 0.037 | [12] 0.001 | [13] 0.024 | [14] 0.057 | [15] 0.035 | [16] 0.027 | [18] -0.052 | [19] 0.045 | [20] -0.022
active: [17] 0.262

LYN (UniProt P07948)
Sequence of UniProt P07948 (P07948 whole entry, looked up): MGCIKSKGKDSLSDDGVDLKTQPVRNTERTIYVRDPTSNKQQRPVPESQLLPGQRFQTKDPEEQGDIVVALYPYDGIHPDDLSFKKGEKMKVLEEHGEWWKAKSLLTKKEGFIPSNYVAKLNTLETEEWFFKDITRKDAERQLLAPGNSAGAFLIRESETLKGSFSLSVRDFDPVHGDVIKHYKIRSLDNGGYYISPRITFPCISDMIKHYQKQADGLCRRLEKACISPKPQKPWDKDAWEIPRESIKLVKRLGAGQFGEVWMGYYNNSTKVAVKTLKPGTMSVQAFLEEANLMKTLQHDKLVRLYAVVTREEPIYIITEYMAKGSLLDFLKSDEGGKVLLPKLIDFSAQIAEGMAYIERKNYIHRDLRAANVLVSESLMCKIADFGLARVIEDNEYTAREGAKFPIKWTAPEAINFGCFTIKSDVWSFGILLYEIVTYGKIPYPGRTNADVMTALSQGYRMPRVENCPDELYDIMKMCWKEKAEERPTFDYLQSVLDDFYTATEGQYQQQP
inactive: [2] 0.141 | [3] -0.068 | [4] 0.068 | [5] 0 | [6] 0.003 | [7] -0.043 | [8] 0.479 | [9] 0.007 | [10] -0.126 | [11] 0.285 | [12] 0.05 | [13] 0.258 | [14] -0.067 | [15] -0.134 | [16] 0.004 | [17] -0.012 | [18] 0.233 | [19] 0.605 | [20] -0.045
active: [1] 1.15
